Test results: article PMC5540273 (PLoS ONE, 2017)

Test system: TTK
Conditions: concentration: 1 μM, replicates: in singlicate; n = 1
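Also: KINOMEscan kinase panel screen.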

| SMILES | %Inh |
| --- | --- |
| COC(=O)Nc1nc2cc(Oc3ccc(NC(=O)Nc4cc(F)ccc4F)cc3)ccc2[nH]1.Cl [GW701424] | 0% |
| O=c1cc(N2CCOCC2)nc2n(Cc3cccc(Cl)c3Cl)c(C3CC3)nn12 [GSK2358994] | 0% |
| Nc1nccc(-c2c(-c3ccc(F)cc3)ncn2C2CCN(CC(F)(F)F)CC2)n1 [SB-236560] | 0% |
| O=C(Nc1cccc(-c2nn3ncccc3c2-c2ccnc(Nc3cccc(C(F)(F)F)c3)n2)c1)c1c(F)cccc1F [GSK299495] | 6% |
| CSc1ccc(-c2cc3ncnc(SCC(=O)O)c3s2)cc1 | 0% |
| Cn1ccc2ncnc(Oc3ccc(NC(=O)Nc4ccncc4)c(Cl)c3)c21 | 0% |
| O=c1cc(N2CCOCC2)nc2n(Cc3cccc4ccccc34)ccn12 [GSK2333389] | 10% |
| CCc1nc(-c2cccc(C)c2)c(-c2ccnc(NCc3ccccc3)c2)s1 | 12% |
| CC(C)(C)n1cnc2c(N)ncnc21 [SKF-97359] | 0% |
| COc1ccc(CNC(=O)NC2CCN(c3ccnc(Nc4ccc(OC)cc4)n3)C2)cc1 (stereo not shown) [GSK1379727] | 18% |
| Fc1ccc(-c2ncn(CCCN3CCOCC3)c2-c2ccccn2)cc1 [SB-211742] | 0% |
| O=c1cc(N2CCOCC2)nc2n(Cc3cccc(F)c3)ccn12 [GSK2297430] | 0% |
| COc1cc(Nc2nccc(N3CCC(NC(=O)c4cccc(NC(C)=O)c4)C3)n2)cc(OC)c1OC (stereo not shown) [GSK1379754] | 27% |
| Cc1cccc(Cn2ccn3c(=O)cc(N4CCOCC4)nc23)c1 [GSK2297542] | 62% |
| O=C(NOCC1CC1)c1ccc(F)c(F)c1Nc1ccc(I)cc1Cl | 0% |
| C[C@@H](Oc1cc(-n2cnc3ccc(NC(=O)NC(C)(C)C)cc32)sc1C(N)=O)c1ccccc1Cl [GSK346294] | 0% |
| Cc1nnc(-c2ccc(C)c(-c3ccc(C(=O)Nc4ccc(NS(C)(=O)=O)cc4)cc3)c2)o1 [GW702865] | 0% |

| SMILES | %Inh |
| --- | --- |
| N#Cc1ccc(-c2cc(-c3c[nH]nc3-c3ccccn3)ccn2)cc1 [GW693028] | 3% |
| O=C(Nc1n[nH]c2cc(-c3cccc(F)c3)ccc12)C1CC1 [SB-735464] | 21% |
| Cn1cc(-c2ccc3c(c2)CCN3C(=O)Cc2ccccc2Cl)c2c(N)ncnc21 [GSK2608885] | 17% |
| CC(C)Oc1ccc2c(-c3ccnc(Nc4ccc(N5CCN(C)CC5)cc4)n3)cnn2n1 [GW696155] | 89% |
| O=C(NCCCN1CCOCC1)c1cccc(Nc2nccc(Nc3ccc(Oc4ccccc4)cc3)n2)c1 [GW663929] | 21% |
| COc1cc2c(cc1OC[C@@H](O)CO)ncc1c3ccc(C#N)cc3[nH]c21 | 0% |
| CN(C1=C(c2ccccc2)C(=O)NC1=O)c1ccccc1 [SB-334860] | 0% |
| Fc1ccc(-c2nn3c(OCC(F)(F)F)cccc3c2-c2ccncc2)cc1 [GW514784] | 0% |
| O=C1NC(=O)C(N2CCc3ccccc32)=C1c1cccc(Cl)c1 [SB-408010] | 39% |
| Cl.Nc1ncnc2occ(-c3ccc(NC(=O)Nc4cc(C(F)(F)F)ccc4F)cc3)c12 [SB-707548] | 35% |
| NS(=O)(=O)CCc1cccc(Nc2nccc(-c3c(-c4cccc(NC(=O)c5c(F)cccc5F)c4)nn4ccccc34)n2)c1 [GSK336735] | 26% |
| Cc1nnc(-c2ccc3ncc(-c4ccc(S(C)=O)cc4)n3c2)o1 (stereo not shown) | 0% |
| COc1ccc(Nc2nccc(N3CCC(NC(=O)Nc4cccc(C(C)=O)c4)C3)n2)cc1 (stereo not shown) [GSK1379731] | 15% |
| NCC(NC(=O)c1cc(-c2cn[nH]c2)c(-c2ccnc3[nH]ccc23)s1)c1ccccc1.O=C(O)C(F)(F)F.O=C(O)C(F)(F)F (stereo not shown) [GSK1325775] | 14% |
| N#Cc1c(N2CCOCC2)sc(-c2ccn[nH]2)c1-c1ccc(Cl)cc1 | 19% |
| c1ccc(-c2n[nH]cc2-c2ccnc3ccccc23)nc1 [GW271431] | 4% |
| Nc1nc(-c2ccc3c(N)n[nH]c3c2)cc(N2CCCC2)n1 [GSK2227430] | 11% |
